F508del corr: correctors of CFTR F508del function in bronchial epithelial cells | CFBE cells, YFP halide quenching; stimulated with forskolin plus potentiator P3; % fluorescence drop versus neutral controls | activity (quench increase), % at 7.58 µM | 350,000 tested, 0.36% active;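 active = mean added fluorescence quench of at least 8% versus neutral control, with both replicates also reaching 8%; inconclusive = only one of the mean or replicate conditions met; inactive = mean below 8% and not both replicates reaching 8%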;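 also: cells transiently co-express mutant CFTR-F508del with the halide-sensitive YFP; corrector assay measuring rescue of mutant channel to the surface after 24 h compound exposure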
EWS-Fli inh: blocks EWS/Fli oncoprotein-driven transcription; A673 NR0B1-luciferase reporter, viability-normalised; AID 651661; 350,000 tested, 0.67% active; inhibition, % at 12.6 µM;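 active = mean inhibition of at least 50% after viability correction, with every replicate also passing that limit; inconclusive = mean reaches 50% but only one of two replicates passes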;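 also: firefly luciferase signal divided by Alamar Blue viability fluorescence both relative to DMSO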
FXN GAA850 act: increases GAA850 frataxin promoter reporter activity | 360,000 tested, 0.56% active | activation, % at 6 µM | HEK293 lucGAA850 FXN promoter luciferase reporter, 24 h; percent of 10 µM SAHA response | AID 540364;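 active = activation above the average of all compounds screened plus 3 SD, cutoff fixed separately per campaign, cut at about 7.5% in these data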;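 also: 0% = DMSO wells and 100% = 10 µM SAHA wells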
HIV Env fusion: blocks HIV Env-driven cell-cell fusion; HeLa-JRFL Env/CEM21 cell fusion, luciferase; inhibition, % at 12.3 µM; 360,000 tested, 1.1% active;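 active = mean replicate inhibition score of at least 50 and every replicate individually at or above 50; inconclusive = only one of the two criteria met; inactive = mean below 50 and not all replicates reaching 50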;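 also: 0% = plate neutral controls and 100% = maraviroc near 300 nM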
PAX8 reporter: lowers PAX8-driven luciferase in RMG-I cells; RMG-I TPO-luciferase reporter, SteadyGlo, 24 h; inhibition, % at 12.6 µM; 360,000 tested, 1.2% active; AID 652154;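 active = mean replicate inhibition at least 60% with every replicate also reaching 60%; inconclusive = only one of the two criteria is met; inactive = mean below 60% and not all replicates reaching 60%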;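 also: luciferase light reporting Pax8 driven TPO promoter activity; plate controls were median of neutral control wells for no effect and mitoxantrone controls for full effect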
The depositor's hits bear a star; ? = inconclusive; . = no result given; ! = a repeat was not active; [ ] = another dose, or the depositor's remark. An excerpt weighted towards active compounds, which were near 2.5% of everything screened.

SMILES	F508del corr	EWS-Fli inh	FXN GAA850 act	HIV Env fusion	PAX8 reporter
Cc1ccc(S(=O)(=O)N2CCN(C(=O)CN(Cc3ccco3)Cc3cccs3)CC2)cc1	29*	5	2	.	9
C[C@@H]1CN([C@H](C)CO)C(=O)CCCn2nncc2CO[C@@H]1CN(C)C(=O)Nc1cccc(Oc2ccccn2)c1	-1	-9	.	-9[16.7 µM]	.
Cc1cccc(N=C2NN=C(c3ccc4c(c3)OCCO4)CS2)c1	2	10	2	.	.
O=C(CSc1nnc(Cc2cccs2)n1Cc1ccco1)Nc1ccc(Cl)cc1Cl	.	.	-1	59*	.
O=C(NCCN1CCOCC1)c1cc2sccc2n1Cc1ccc(Cl)cc1	.	.	2	14	.
Cc1cc(C)c2nc(N3CCCN(C(=O)c4ccco4)CC3)c(C#N)cc2c1	.	.	-2	33	.
CCCNC(=O)N(C)C[C@@H]1Oc2cc(C#Cc3ccccn3)ccc2S(=O)(=O)N([C@@H](C)CO)C[C@@H]1C	3	-6	.	3[16.7 µM]	.
CCSC(=O)N1c2ccc(OC)cc2C=CC1C#N (stereo not drawn)	15*	41	0	-205	?
CC(=O)Nc1sc(C)c(C)c1C(=O)OCC(=O)N(CC(C)C)c1c(N)n(Cc2ccccc2)c(=O)[nH]c1=O	-7	63*	0	-5	-11
C/C(=N\Nc1ccc2nncn2n1)c1ccccn1	?	35	-9	-71	63*
NC(=O)c1ncn2c(=O)n(CCCl)nnc12	1	11	.	20	81*
Cc1ccc(NC(=O)C(=O)NCC2CCCN2S(=O)(=O)c2cccs2)cc1C (stereo not drawn)	3	-48	-1	25	-51
Cn1c(CN2CCCCC2)nc2cc(NC(=O)c3ccc(Cl)cc3)ccc21	.	.	-3	79*	.
O=C(/C=C\Nc1cccc(F)c1)c1cccs1	.	.	5	.	.
CO[C@@H]1CN(C)C(=O)c2ccc(NS(C)(=O)=O)cc2OC[C@@H](C)N(C(=O)C2CCCCC2)C[C@H]1C	1	-2	.	66*[16.7 µM]	-11
N#Cc1nc(-c2ccccc2F)oc1N1CCCCC1	-6	-10	5	-15	-5
C[C@H](CO)N1C[C@H](C)[C@@H](CN(C)C(=O)Nc2ccccc2)Oc2c(NC(=O)C3CC3)cccc2C1=O	0	4	.	6[16.7 µM]	8
CC(=O)NC(c1ccc(N(C)C)cc1)c1cc(Cl)c2cccnc2c1O (stereo not drawn)	4	24	-3	45	85*
O=P(c1ccccc1)(c1ccccc1)C(c1ccccn1)P(=O)(c1ccccc1)c1ccccc1	0	8	2	66*	-13
Cc1ccc(-c2nnc(SCC(=O)Nc3ccccc3F)o2)cc1	-1	85*	-9	66*	59
C[C@@H]1CN([C@H](C)CO)C(=O)c2cccc(NC(=O)c3ccncc3)c2O[C@@H]1CN(C)CC1CCCCC1	1	-5	.	-44[16.7 µM]	-1
Cc1cc(/C=N/NC(N)=S)c(O)c(/C=N/NC(N)=S)c1	14*	9	-2	16	15
COc1ccc2c(c1OC)CN1CCc3cc4c(cc3[C@@H]1[C@@H]2O)OCO4	.	.	1	.	.
c1ccc(-c2sc3ccccc3c2-c2ccc(OCCN3CCCC3)cc2)cc1	1	45	-1	6	-6
CC1CN(c2nc3ccccc3nc2SCC(=O)Nc2cccc(C(F)(F)F)c2)CC(C)O1 (stereo not drawn)	-1	8	0	64*	36
SMILES	F508del corr	EWS-Fli inh	FXN GAA850 act	HIV Env fusion	PAX8 reporter
C[C@H]1CN([C@@H](C)CO)C(=O)c2ccccc2-c2ccccc2CO[C@H]1CN(C)Cc1cccc(F)c1	-2	-5	.	62*[16.7 µM]	-3
O=C(CSc1nnc(-c2ccncc2)o1)Nc1cc(F)ccc1F	-3	-61	3	-25	-173
CO[C@@H]1CN(C)C(=O)c2cc(NC(=O)C3CC3)ccc2OC[C@H](C)N(Cc2nccs2)C[C@@H]1C	0	0	.	.	-9
O=C(Nc1ccc(C(F)(F)F)cc1)Nc1ccc2c(c1)[C@@H]1C[C@H](CC(=O)N3CCc4ccccc4C3)O[C@@H](CO)[C@@H]1O2	1	12	.	40[16.7 µM]	-7
C[C@H](CO)N1C[C@H](C)[C@H](CN(C)S(=O)(=O)c2ccc(Cl)cc2)OCc2ccccc2-c2ccccc2C1=O	-6	0	.	48[16.7 µM]	32
COC(=O)C[C@@H]1C[C@@H]2c3cc(NS(=O)(=O)c4ccccc4)ccc3O[C@@H]2[C@H](CO)O1	-1	3	.	5[16.7 µM]	-9
O=S(=O)(NCC1CCCO1)c1ccc(S(=O)(=O)N(Cc2ccccc2F)C2CCCCC2)cc1 (stereo not drawn)	.	.	1	59*	.
C[C@H]1CN([C@@H](C)CO)C(=O)c2c(c3ccccc3n2C)-c2ccccc2CO[C@H]1CN(C)C(=O)C1CC1	-1	-4	.	61*[16.7 µM]	-2
COC1C(CO)OC(n2c3c(Cl)cccc3c3c4c(c5c6cccc(Cl)c6[nH]c5c32)C(=O)NC4=O)C(O)C1O (stereo not drawn)	9.8*	56*	-8	-102	113*
S=C1NC2(CCCCCC2)NN1c1ccccc1	-1	-12	.	55*	-4
C#CCn1c(S(=O)(=O)Cc2ccc(OC)cc2)nc(-c2ccccc2)c1-c1ccccc1	.	.	3	82*	.
C[C@@H]1CN([C@@H](C)CO)C(=O)Cc2cc(NS(=O)(=O)c3ccc(F)cc3)ccc2O[C@H]1CN(C)Cc1ccc(Oc2ccccc2)cc1	-1	17	.	38[16.7 µM]	86*
COc1ccc(CCNc2nnc(Sc3nnnn3-c3ccccc3)s2)cc1OC	.	.	6	-222	94*
COc1ccc(Nc2c3c(nc4ccccc24)CCC3)c(OC)c1	4	22	-4	26	29
CN1CCN(C(=O)c2cc3c(c(-c4cccc(C#CCC5CCCC5)c4)n2)[C@H](CCO)N(S(=O)C(C)(C)C)C3)CC1 (stereo partly drawn)	0	-15	.	2[16.7 µM]	-55
CC(=O)NC(c1ccc(Cl)cc1)c1ccc2cccnc2c1O (stereo not drawn)	12*	44	-9	1	95*

Bioassay records: PubChem BioAssay, several laboratories
